From the supplement of paper PMC9262897, “Low-cost anti-mycobacterial drug discovery using engineered E. coli” (Nature Communications, 2022)
Where a name gives a salt, the structure may show the parent alone. ± gives the standard deviation of the averaged measurements.

Legend:
Assay in all cases: growth (OD600 after 10 h); higher = more growth (less inhibition)
[1] = system: E. coli TESEC Alr+ wild-type control; details: compound 0.1 mM; raw OD600 reference: median of DMSO wells 0.241, cell-free background 0.041
Experimental: (§1)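 TESEC Mtb Alr E. coli, or the Alr+ wild-type control, in 384-well plates with Prestwick library compounds at 0.1 mM and 1% DMSO, across arabinose induction levels of 1E3 to 1E7 nM. Growth is read as OD600 after 10 h at 37 °C in triplicate biological replicates.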

[2] = system: E. coli TESEC Mtb Alr; details: compound 0.1 mM
Experimental: as §1

[3] = system: E. coli TESEC Mtb Asd; details: compound 0.1 mM
Experimental: (§2)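 TESEC E. coli strains in which the native enzyme is deleted and replaced by arabinose-inducible Mtb Asd, DapB, CysH or TrpD, each grown in its selective medium. Strains were screened against the Prestwick library at 0.1 mM and 1% DMSO in 384-well format at low and high arabinose induction. Growth is read as OD600 after 10 h in triplicate.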

[4] = system: E. coli TESEC Mtb DapB; details: compound 0.1 mM
Experimental: as §2

[5] = system: E. coli TESEC Alr+ wild-type control; details: compound 0.1 mM; raw OD600 reference: median of DMSO wells 0.49, cell-free background 0.052
Experimental: (§3)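 TESEC Mtb Alr E. coli (ΔaraC ΔtolC ΔentC Δalr ΔdadX, arabinose-inducible Mtb Alr) or the Alr+ wild-type control strain, grown in defined M9-fructose medium without D-alanine in 96-well plates with Prestwick library compounds at 0.1 mM and 1% DMSO. Low Alr induction is 0.1 µM arabinose and high induction is 10 mM arabinose.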

[6] = system: E. coli TESEC Mtb Alr; details: compound 0.1 mM; remark: listed apart in the source
Experimental: as §3

[7] = arabinose 1000 nM, raw OD600 reference: median of DMSO wells 0.294, cell-free background 0.041
[8] = arabinose 10000 nM, raw OD600 reference: median of DMSO wells 0.264, cell-free background 0.041
[9] = arabinose 100000 nM, raw OD600 reference: median of DMSO wells 0.201, cell-free background 0.041
[10] = arabinose 1000000 nM, raw OD600 reference: median of DMSO wells 0.193, cell-free background 0.041
[11] = arabinose 10000000 nM, raw OD600 reference: median of DMSO wells 0.146, cell-free background 0.041
[12] = arabinose induction (level): High, raw OD600 reference: median of DMSO wells 0.331, cell-free background 0.041
[13] = arabinose induction (level): Low, raw OD600 reference: median of DMSO wells 0.417, cell-free background 0.041
[14] = arabinose induction (level): High, raw OD600 reference: median of DMSO wells […], cell-free background 0.041
[15] = arabinose induction (level): Low, raw OD600 reference: median of DMSO wells 0.227, cell-free background 0.041
[16] = arabinose 100 nM, raw OD600 reference: median of DMSO wells 0.413, cell-free background 0.052
[17] = arabinose 10000000 nM, raw OD600 reference: median of DMSO wells […], cell-free background 0.052

Row | Structure (SMILES) | growth [1] | growth [2, 7] | growth [2, 8] | growth [2, 9] | growth [2, 10] | growth [2, 11] | growth [3, 12] | growth [3, 13] | growth [4, 14] | growth [4, 15] | growth [5] | growth [6, 16] | growth [6, 17]
1 | O=C(O)[C@H]1/C(=C/CO)O[C@@H]2CC(=O)N21 [Clavulanate potassium salt] | 0.155 ± 0.0016 | 0.0502 ± 0.0035 | 0.0477 ± 0.0036 | 0.0582 ± 0.0016 | 0.195 ± 0.0057 | 0.0991 ± 0.0015 | 0.535 ± 0.033 | 0.387 ± 0.062 | 0.182 ± 0.0081 | 0.164 ± 0.012 | 0.04737 ± 0.00042 | 0.0839 ± 0.04 | 0.101 ± 0.017
2 | COc1ccc(Cl)cc1C(=O)NCCc1ccc(S(=O)(=O)NC(=O)NC2CCCCC2)cc1 [Glibenclamide] | 0.122 ± 0.0053 | 0.166 ± 0.035 | 0.146 ± 0.004 | 0.144 ± 0.0077 | 0.0688 ± 0.0014 | 0.125 ± 0.0025 | 0.154 ± 0.02 | 0.218 ± 0.015 | 0.158 ± 0.013 | 0.173 ± 0.014 | 0.355 ± 0.032 | 0.349 ± 0.12 | 0.0906 ± 0.0069
3 | NS(=O)(=O)c1cc2c(cc1Cl)NCNS2(=O)=O [Hydrochlorothiazide] | 0.245 ± 0.0063 | 0.282 ± 0.019 | 0.255 ± 0.006 | 0.234 ± 0.011 | 0.166 ± 0.0054 | 0.14 ± 0.0039 | 0.367 ± 0.053 | 0.408 ± 0.031 | 0.201 ± 0.013 | 0.244 ± 0.027 | 0.448 ± 0.062 | 0.41 ± 0.014 | 0.367 ± 0.019
4 | COc1ccccc1Oc1c(NS(=O)(=O)c2ccc(C(C)(C)C)cc2)nc(-c2ncccn2)nc1OCCO [Bosentan] | 0.227 ± 0.0037 | 0.253 ± 0.0068 | 0.269 ± 0.014 | 0.276 ± 0.011 | 0.103 ± 0.0025 | 0.147 ± 0.0018 | 0.253 ± 0.045 | 0.335 ± 0.065 | 0.177 ± 0.022 | 0.247 ± 0.051 | 0.544 ± 0.091 | 0.417 ± 0.0042 | 0.237 ± 0.015
5 | Cc1ccc(N(CC2=NCCN2)c2cccc(O)c2)cc1 [Phentolamine hydrochloride] | 0.219 ± 0.0053 | 0.287 ± 0.0088 | 0.27 ± 0.0075 | 0.2 ± 0.0085 | 0.173 ± 0.0079 | 0.161 ± 0.0026 | 0.252 ± 0.065 | 0.377 ± 0.048 | 0.193 ± 0.019 | 0.252 ± 0.024 | 0.452 ± 0.0089 | 0.411 ± 0.019 | 0.352 ± 0.026
6 | CCOC(=O)[C@H](CCc1ccccc1)N[C@@H](C)C(=O)N1CCC[C@H]1C(=O)O [Enalapril maleate] | 0.247 ± 0.014 | 0.296 ± 0.017 | 0.25 ± 0.0032 | 0.231 ± 0.03 | 0.174 ± 0.0046 | 0.161 ± 0.009 | 0.322 ± 0.039 | 0.373 ± 0.067 | 0.188 ± 0.018 | 0.268 ± 0.029 | 0.499 ± 0.024 | 0.412 ± 0.011 | 0.355 ± 0.017
7 | CC(=O)NCCCS(=O)(=O)O [Acamprosate calcium] | 0.233 ± 0.004 | 0.2868 ± 0.0017 | 0.242 ± 0.0043 | 0.202 ± 0.026 | 0.1706 ± 0.0011 | 0.142 ± 0.0039 | 0.259 ± 0.079 | 0.309 ± 0.033 | 0.212 ± 0.031 | 0.229 ± 0.028 | 0.472 ± 0.035 | 0.409 ± 0.01 | 0.35 ± 0.025
8 | CC[C@H](C)[C@H]1O[C@]2(CC[C@@H]1C)C[C@@H]1C[C@@H](CC=C(C)C(O[C@H]3C[C@H](OC)[C@@H](O[C@H]4C[C@H](OC)[C@@H](O)[C@H](C)O4)[C@H](C)O3)[C@@H](C)C=CC=C3CO[C@@H]4[C@H](O)C(C)=C[C@@H](C(=O)O1)[C@]34O)O2 (some centres not stated) [Ivermectin] | 0.315 ± 0.013 | 0.361 ± 0.0096 | 0.291 ± 0.0046 | 0.393 ± 0.048 | 0.209 ± 0.0085 | 0.222 ± 0.0088 | 0.343 ± 0.072 | 0.318 ± 0.13 | 0.281 ± 0.035 | 0.28 ± 0.041 | 0.525 ± 0.066 | 0.473 ± 0.046 | 0.409 ± 0.038
9 | CO[C@H]1/C=C/O[C@@]2(C)Oc3c(C)c(O)c4c(O)c(c5c(nc6cc(C)ccn65)c4c3C2=O)NC(=O)/C(C)=C\C=C\[C@H](C)[C@H](O)[C@@H](C)[C@@H](O)[C@@H](C)[C@H](OC(C)=O)[C@@H]1C [Rifaximin] | 0.044 ± 0.0038 | 0.0438 ± 0.0029 | 0.0409 ± 0.0005 | 0.0411 ± 0.00017 | 0.0418 ± 0.0021 | 0.0439 ± 0.0024 | 0.0569 ± 0.001 | 0.054 ± 0.0016 | 0.103 ± 0.089 | 0.0515 ± 0.0028 | 0.0531 ± 0.00076 | 0.05527 ± 0.00047 | 0.0526 ± 0.00044
10 | Clc1ccc(COC(Cn2ccnc2)c2ccc(Cl)cc2Cl)cc1 (configuration not stated) [Econazole nitrate] | 0.0521 ± 0.0032 | 0.048 ± 0.0022 | 0.05773 ± 5.8e-05 | 0.0544 ± 0.0013 | 0.0574 ± 0.0015 | 0.0483 ± 0.0014 | 0.0469 ± 0.00075 | 0.04693 ± 0.00042 | 0.04893 ± 0.00047 | 0.0996 ± 0.064 | 0.056 ± 0.002 | 0.059 ± 0.0077 | 0.0553 ± 0.0037
11 | CC[C@H]1OC(=O)[C@H](C)[C@@H](O[C@H]2C[C@@](C)(OC)[C@@H](O)[C@H](C)O2)[C@H](C)[C@@H](O[C@@H]2O[C@H](C)C[C@H](N(C)C)[C@H]2O)[C@](C)(OC)C[C@@H](C)C(=O)[C@H](C)[C@@H](O)[C@]1(C)O [Clarithromycin] | 0.0414 ± 0.00036 | 0.0421 ± 0.00026 | 0.04 ± 0.00071 | 0.0426 ± 0.00059 | 0.041 ± 0.0018 | 0.0437 ± 0.0036 | 0.0608 ± 0.013 | 0.0537 ± 0.0096 | 0.061 ± 0.0028 | 0.0632 ± 0.0078 | 0.055 ± 0.00044 | 0.0576 ± 0.0015 | 0.0524 ± 0.00061
12 | CCN(CC)CCNC(=O)c1cc(S(C)(=O)=O)ccc1OC [Tiapride hydrochloride] | 0.249 ± 0.0035 | 0.295 ± 0.01 | 0.263 ± 0.0064 | 0.213 ± 0.016 | 0.184 ± 0.0024 | 0.149 ± 0.0067 | 0.295 ± 0.057 | 0.422 ± 0.045 | 0.183 ± 0.023 | 0.218 ± 0.035 | 0.481 ± 0.087 | 0.422 ± 0.011 | 0.361 ± 0.013
13 | C#Cc1cccc(Nc2ncnc3cc(OCCOC)c(OCCOC)cc23)c1 [Erlotinib] | 0.193 ± 0.0065 | 0.256 ± 0.01 | 0.236 ± 0.0081 | 0.202 ± 0.0068 | 0.146 ± 0.0076 | 0.185 ± 0.01 | 0.349 ± 0.093 | 0.303 ± 0.066 | 0.161 ± 0.0058 | 0.201 ± 0.0093 | 0.436 ± 0.03 | 0.411 ± 0.005 | 0.35 ± 0.012
14 | Cc1c(Nc2ncccc2C(=O)O)cccc1C(F)(F)F [Flunixin meglumine] | 0.146 ± 0.0033 | 0.084 ± 0.007 | 0.0857 ± 0.0019 | 0.163 ± 0.005 | 0.082 ± 0.0026 | 0.127 ± 0.0028 | 0.157 ± 0.0086 | 0.125 ± 0.0096 | 0.178 ± 0.0075 | 0.187 ± 0.01 | 0.373 ± 0.034 | 0.277 ± 0.026 | 0.146 ± 0.021
